# Assay results taken from ChEMBL document CHEMBL1961873, “Compounds: GSK PKIS; Assays: Nanosyn kinase panel” (2012).
# Target: Serine/threonine-protein kinase SIK1 (Homo sapiens) (UniProt P57059)
# Conditions: at 0.1 µM
# Serine/threonine-protein kinase SIK1 (Homo sapiens), sequence (P57059 whole entry): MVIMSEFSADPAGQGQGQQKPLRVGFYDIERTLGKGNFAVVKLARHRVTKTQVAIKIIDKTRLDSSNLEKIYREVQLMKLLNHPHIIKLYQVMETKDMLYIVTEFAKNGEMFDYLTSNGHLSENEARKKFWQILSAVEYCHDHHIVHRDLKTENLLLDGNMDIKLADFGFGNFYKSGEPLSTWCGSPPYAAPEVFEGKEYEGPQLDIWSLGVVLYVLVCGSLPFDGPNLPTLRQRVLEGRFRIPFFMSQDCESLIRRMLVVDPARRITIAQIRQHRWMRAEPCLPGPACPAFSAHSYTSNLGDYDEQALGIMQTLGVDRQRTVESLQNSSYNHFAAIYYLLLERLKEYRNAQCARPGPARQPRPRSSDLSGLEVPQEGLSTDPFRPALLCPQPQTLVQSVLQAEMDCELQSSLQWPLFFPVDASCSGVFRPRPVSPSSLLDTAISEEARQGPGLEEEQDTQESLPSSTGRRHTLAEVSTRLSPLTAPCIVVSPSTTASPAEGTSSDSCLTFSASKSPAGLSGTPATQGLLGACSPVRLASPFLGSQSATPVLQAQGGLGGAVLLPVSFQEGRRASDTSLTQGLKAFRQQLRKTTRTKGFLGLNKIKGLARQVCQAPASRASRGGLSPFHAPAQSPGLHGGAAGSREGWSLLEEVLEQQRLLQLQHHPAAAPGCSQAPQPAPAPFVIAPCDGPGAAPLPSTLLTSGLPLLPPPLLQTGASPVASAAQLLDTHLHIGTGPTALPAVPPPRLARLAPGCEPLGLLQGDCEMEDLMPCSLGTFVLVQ
row,Structure (SMILES),inhibition
1,CCn1c(-c2nonc2N)nc2c(C#CCN)ncc(OCCCN)c21,-4.16%
2,CCn1c(-c2nonc2N)nc2c(C#CC(C)(C)O)nc(O[C@@H](CN)c3ccccc3)cc21,-0.97%
3,NS(=O)(=O)c1ccc(N/C=C2\C(=O)Nc3ccc4ncsc4c32)cc1,2.12%
4,NC(=O)c1sc(-n2cnc3cc(C(F)(F)F)ccc32)cc1OCc1ccccc1Br,6.45%
5,Cc1cc(-c2ccco2)cc(C)c1/C=C/c1cncc(-c2nn[nH]n2)c1,-0.49%
6,Nc1nonc1-c1nc2cnccc2n1C1CCCCC1,-4.72%
7,COc1cccc(-n2ncc3c(N/N=C/c4ccncc4)ncnc32)c1,4.22%
8,COc1cc2c(cc1Nc1nc(Nc3ccsc3C(N)=O)c3cc[nH]c3n1)N(C(=O)CN(C)C)CCC2,-0.68%
9,CCn1c(-c2nonc2N)nc2c(C#CC(C)(C)O)ncc(OC[C@@H]3CCCN3)c21,1.03%
10,CCn1c(-c2nonc2N)nc2c(C#CC(C)(C)O)ncc(OCC3CCNCC3)c21,4.3%
11,COc1cccc(COc2cc(-n3cnc4ccccc43)sc2C(N)=O)c1,-0.86%
12,Fc1ccc(-c2ncn(C3CCNCC3)c2-c2ccnc(Oc3ccccc3)n2)cc1,2.14%
13,NS(=O)(=O)c1ccc(-c2ccc3c(NC(=O)C4CC4)n[nH]c3c2)cc1,5.15%

# Target: Serine/threonine-protein kinase SIK1 (Homo sapiens) (UniProt P57059)
# Conditions: at 1 µM
row,Structure (SMILES),inhibition
1,COc1cc(C=NNc2ncnc3c2cnn3Cc2ccccc2)ccc1O,-3.99%
2,CCn1c(-c2nonc2N)nc2c(C#CCN)ncc(OCCCN)c21,-7.22%
3,CCn1c(-c2nonc2N)nc2c(C#CC(C)(C)O)nc(O[C@@H](CN)c3ccccc3)cc21,8.3%
4,NS(=O)(=O)c1ccc(N/C=C2\C(=O)Nc3ccc4ncsc4c32)cc1,21%
5,NC(=O)c1sc(-n2cnc3cc(C(F)(F)F)ccc32)cc1OCc1ccccc1Br,1.7%
6,Cc1cc(-c2ccco2)cc(C)c1/C=C/c1cncc(-c2nn[nH]n2)c1,6.77%
7,Nc1nonc1-c1nc2cnccc2n1C1CCCCC1,-3.76%
8,COc1cccc(-n2ncc3c(N/N=C/c4ccncc4)ncnc32)c1,27.9%
9,COc1cc2c(cc1Nc1nc(Nc3ccsc3C(N)=O)c3cc[nH]c3n1)N(C(=O)CN(C)C)CCC2,-0.04%
10,CCn1c(-c2nonc2N)nc2c(C#CC(C)(C)O)ncc(OC[C@@H]3CCCN3)c21,4.19%
11,CCn1c(-c2nonc2N)nc2c(C#CC(C)(C)O)ncc(OCC3CCNCC3)c21,18%
12,COc1cccc(COc2cc(-n3cnc4ccccc43)sc2C(N)=O)c1,3.4%
13,Fc1ccc(-c2ncn(C3CCNCC3)c2-c2ccnc(Oc3ccccc3)n2)cc1,8.86%
14,NS(=O)(=O)c1ccc(-c2ccc3c(NC(=O)C4CC4)n[nH]c3c2)cc1,3.27%

# Target: Serine/threonine-protein kinase SIK2 (Homo sapiens) (UniProt Q9H0K1)
# Sequence (Q9H0K1 whole entry, looked up): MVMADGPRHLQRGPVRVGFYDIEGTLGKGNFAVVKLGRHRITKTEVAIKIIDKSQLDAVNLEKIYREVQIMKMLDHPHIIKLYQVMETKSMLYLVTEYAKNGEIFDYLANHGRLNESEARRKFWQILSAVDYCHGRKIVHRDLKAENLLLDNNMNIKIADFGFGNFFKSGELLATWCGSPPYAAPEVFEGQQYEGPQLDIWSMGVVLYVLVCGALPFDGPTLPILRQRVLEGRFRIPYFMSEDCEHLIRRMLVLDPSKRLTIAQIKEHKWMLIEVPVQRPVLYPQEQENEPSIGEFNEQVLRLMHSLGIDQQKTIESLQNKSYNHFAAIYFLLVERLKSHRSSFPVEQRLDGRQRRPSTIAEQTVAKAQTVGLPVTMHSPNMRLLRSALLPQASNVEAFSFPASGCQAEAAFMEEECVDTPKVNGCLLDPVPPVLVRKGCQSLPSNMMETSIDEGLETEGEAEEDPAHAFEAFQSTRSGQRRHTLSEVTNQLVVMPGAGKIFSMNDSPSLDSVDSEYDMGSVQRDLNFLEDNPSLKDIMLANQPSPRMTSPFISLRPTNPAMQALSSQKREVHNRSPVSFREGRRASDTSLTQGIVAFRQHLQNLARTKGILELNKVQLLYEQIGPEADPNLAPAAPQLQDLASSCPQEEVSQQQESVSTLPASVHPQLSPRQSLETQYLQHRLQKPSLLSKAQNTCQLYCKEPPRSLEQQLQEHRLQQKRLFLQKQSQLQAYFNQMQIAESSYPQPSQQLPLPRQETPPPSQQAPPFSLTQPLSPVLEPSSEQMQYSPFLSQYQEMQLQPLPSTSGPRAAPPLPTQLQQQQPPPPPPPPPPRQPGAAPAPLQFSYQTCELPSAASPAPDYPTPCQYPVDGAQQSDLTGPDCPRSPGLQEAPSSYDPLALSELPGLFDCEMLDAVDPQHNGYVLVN
# Conditions: at 0.1 µM
row,Structure (SMILES),inhibition
1,COc1cc(C=NNc2ncnc3c2cnn3Cc2ccccc2)ccc1O,-6%
2,CCn1c(-c2nonc2N)nc2c(C#CCN)ncc(OCCCN)c21,-2.87%
3,CCn1c(-c2nonc2N)nc2c(C#CC(C)(C)O)nc(O[C@@H](CN)c3ccccc3)cc21,-0.81%
4,NS(=O)(=O)c1ccc(N/C=C2\C(=O)Nc3ccc4ncsc4c32)cc1,9%
5,NC(=O)c1sc(-n2cnc3cc(C(F)(F)F)ccc32)cc1OCc1ccccc1Br,-0.18%
6,Cc1cc(-c2ccco2)cc(C)c1/C=C/c1cncc(-c2nn[nH]n2)c1,-2.65%
7,Nc1nonc1-c1nc2cnccc2n1C1CCCCC1,-6.25%
8,COc1cccc(-n2ncc3c(N/N=C/c4ccncc4)ncnc32)c1,15.4%
9,COc1cc2c(cc1Nc1nc(Nc3ccsc3C(N)=O)c3cc[nH]c3n1)N(C(=O)CN(C)C)CCC2,-2.92%
10,CCn1c(-c2nonc2N)nc2c(C#CC(C)(C)O)ncc(OC[C@@H]3CCCN3)c21,-4.09%
11,CCn1c(-c2nonc2N)nc2c(C#CC(C)(C)O)ncc(OCC3CCNCC3)c21,3.58%
12,COc1cccc(COc2cc(-n3cnc4ccccc43)sc2C(N)=O)c1,-0.88%
13,Fc1ccc(-c2ncn(C3CCNCC3)c2-c2ccnc(Oc3ccccc3)n2)cc1,-0.18%
14,NS(=O)(=O)c1ccc(-c2ccc3c(NC(=O)C4CC4)n[nH]c3c2)cc1,1.79%

# Target: Serine/threonine-protein kinase SIK2 (Homo sapiens) (UniProt Q9H0K1)
# Conditions: at 1 µM
row,Structure (SMILES),inhibition
1,CCn1c(-c2nonc2N)nc2c(C#CCN)ncc(OCCCN)c21,-1.04%
2,CCn1c(-c2nonc2N)nc2c(C#CC(C)(C)O)nc(O[C@@H](CN)c3ccccc3)cc21,14.8%
3,NS(=O)(=O)c1ccc(N/C=C2\C(=O)Nc3ccc4ncsc4c32)cc1,25.8%
4,NC(=O)c1sc(-n2cnc3cc(C(F)(F)F)ccc32)cc1OCc1ccccc1Br,3.79%
5,Cc1cc(-c2ccco2)cc(C)c1/C=C/c1cncc(-c2nn[nH]n2)c1,0.13%
6,Nc1nonc1-c1nc2cnccc2n1C1CCCCC1,9.23%
7,COc1cccc(-n2ncc3c(N/N=C/c4ccncc4)ncnc32)c1,54%
8,COc1cc2c(cc1Nc1nc(Nc3ccsc3C(N)=O)c3cc[nH]c3n1)N(C(=O)CN(C)C)CCC2,5.93%
9,CCn1c(-c2nonc2N)nc2c(C#CC(C)(C)O)ncc(OC[C@@H]3CCCN3)c21,6.59%
10,CCn1c(-c2nonc2N)nc2c(C#CC(C)(C)O)ncc(OCC3CCNCC3)c21,18.4%
11,COc1cccc(COc2cc(-n3cnc4ccccc43)sc2C(N)=O)c1,-4.75%
12,Fc1ccc(-c2ncn(C3CCNCC3)c2-c2ccnc(Oc3ccccc3)n2)cc1,7.64%
13,NS(=O)(=O)c1ccc(-c2ccc3c(NC(=O)C4CC4)n[nH]c3c2)cc1,8.87%
